According to the supplement of paper PMC3484114:
± gives the standard deviation.

tested on: OVCAR-3-derived ovarian cancer stem-like cells (spheroids); experiment: cell growth relative to untreated control; higher = more growth (less inhibition); conditions: 2.29 µM; 96 h
Procedure, shortened: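 Viability of stem-like cells from OVCAR-3 spheroids was assessed with TOX8 resazurin fluorescence at ex 560/em 590 nm. The cells had been trypsin-dissociated, seeded at 50,000 cells/mL in stem cell medium in ultra-low attachment 96-well plates and preincubated 24 h, then treated with compounds at 2.29 uM for 96 h at 37°C, 5% CO2, in 4 replicate wells, with fluorescence read after 4 h. Results were converted to percent growth against untreated wells after blank subtraction and Grubbs outlier removal.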

| SMILES | cell growth [%] |
| --- | --- |
| O=C1Nc2c(Cl)cc(Cl)cc2C1=NN=Cc1ccco1 | 84.3 ± 20 |
| CCC(C#N)(c1ccccc1)N(CCc1ccccc1)C(=O)c1ccccc1 (stereo not given) | 129 ± 28 |
| CCCCCCCCCCCCC(O)C(=O)O (stereo not given) | 115 ± 19 |
| C/C(=N\NC(=S)N1CCN(C2CCCCCC2)CC1)c1ccccn1 | 14.7 ± 7.5 |
| Cc1nc(-c2cccnc2)sc1C(=O)/C=C/c1ccc(Cl)cc1Cl | 114 ± 34 |
| CN1CCCC2C(c3ccccc3)C(C3=NCCCC3)C(c3ccccc3)CC21 (stereo not given) | 110 ± 27 |
| CN(C)C[C@H]1CC[C@@H](CN(C)C)C1=O | 93.8 ± 21 |
| CCN(CC)CCCC(C)NC(=O)c1ccc2c(c1)C(=O)c1ccccc1C2=O (stereo not given) | 35.6 ± 15 |
| O=C1OC(c2ccco2)=N/C1=C\c1ccc(Cl)c(Cl)c1 | 17.7 ± 5 |
| CCCCCCC1CC(=O)C1(Cl)Cl (stereo not given) | 104 ± 16 |
| CCOC(=O)CCc1c(C)c2c(O)cc(O)cc2oc1=O | 100 ± 21 |
| C/C(=N\Nc1nc2ccccc2s1)c1ccncn1 | 30.8 ± 7.4 |
| CN(C)c1ccc(/C=C2\Cc3ccccc3C2=O)cc1Br | 169 ± 23 |
| Cc1ccc(S(=O)(=O)ON=C2CC(c3ccccc3)N(C)C(c3ccccc3)C2)cc1 (stereo not given) | 96.7 ± 22 |
| CCCCCCCCCCCCCCCCOP(=O)([O-])OCC[N+](C)(C)C | 85.9 ± 16 |
| COc1ccc(C(=O)/C(Br)=C\C(=O)O)cc1 | 75.5 ± 16 |
| CC(=O)c1sc2[n+](c1C)C(=O)/C(=C\c1ccccc1Cl)S2 | 99.4 ± 17 |
| Cc1c2ccncc2c(C)c2c1sc1ccccc12 | 120 ± 13 |
| CC1OC(CC(=O)O)CC2=C1C(=O)c1c(O)cccc1C2=O (stereo not given) | 130 ± 42 |
| N#Cc1ccccc1NC(=O)C(=O)C(C(=O)c1ccccc1F)C1OC(=O)c2ccccc21 (stereo not given) | 98.8 ± 24 |

| SMILES | cell growth [%] |
| --- | --- |
| COc1ccc(/C=C2\CCCc3ccccc3C2=O)cc1 | 54.4 ± 10 |
| CC(CN(C)C)C(=O)c1ccccc1C(=O)O (stereo not given) | 92.7 ± 31 |
| COc1ccc(Cc2nc3ccccc3s2)cc1OC | 98.9 ± 21 |
| C=C(C)[C@@H]1CC[C@]2(CO)CC[C@]3(C)[C@H](CC[C@@H]4[C@@]5(C)CC[C@H](O)C(C)(C)[C@@H]5CC[C@]43C)[C@@H]12 | 90 ± 24 |
| Cc1c(C(=O)C/C(=N/NC(=O)CC#N)C(N)=O)[n+](=O)c2ccccc2n1[O-] | 51.9 ± 10 |
| O=S1(=O)OCCOS(=O)(=O)C1Cc1ccccc1 | 93.4 ± 15 |
| [O-][S+]1c2ccccc2N=C(c2cccc3ccccc23)CC1c1cccc2ccccc12 (stereo not given) | 84.1 ± 16 |
| CCCC(=O)[O-].[Na+] | 88.2 ± 19 |
| O=C1CCC(c2ccccc2)=NN1c1nc2ccccc2s1 | 39.3 ± 10 |
| CCOc1ccccc1NC(=O)CC1Sc2ccccc2NC1=O (stereo not given) | 70.6 ± 14 |
| OCC1OC(n2cnc3c(SCc4ccccc4)ncnc32)C(O)C1O (stereo not given) | 118 ± 33 |
| CC(=O)OC[C@H]1O[C@@H](NC(=O)N(CCCl)N=O)[C@H](OC(C)=O)[C@@H](OC(C)=O)[C@@H]1OC(C)=O | 115 ± 15 |
| O=C1C(=O)c2ccccc2C(O)=C1CC=C(Cl)Cl | 92.3 ± 30 |
| Oc1[nH]c2ccccc2c1N=Nc1c(F)c(F)c(F)c(F)c1F | 100 ± 13 |
| CCN(CC)CCNc1ccc(CO)c2sc3ccccc3c(=O)c12 | 99 ± 39 |
| Cc1cccc(Cl)c1NC(=O)/C=C/c1ccccc1 | 102 ± 14 |
| N#CCCN(c1ccc(C=O)cc1)S(=O)(=O)c1ccccc1 | 116 ± 22 |
| Cc1c2ccnc(C(N)=O)c2c(C)c2c1[nH]c1ccccc12 | 113 ± 10 |
| CC(C)(C)OC(=O)NC(Cc1ccccc1)C(=O)OCN1C(=O)C2C3C=CC(C2C1=O)C1C2C(=O)N(COC(=O)C(Cc4ccccc4)NC(=O)OC(C)(C)C)C(=O)C2C31 (stereo not given) | 109 ± 26 |
| COc1ccc(C=CC(=O)Oc2cc(O)cc(O)c2)cc1 | 99.6 ± 16 |
